Data as given in PubChem BioAssay (Tox21).
Records with an inconclusive call do not appear. The source made the active and inactive calls. Calls come from the whole dose curve; as a rule, active = well fitted curve in the direction sought with a large enough effect in the repeat runs; inconclusive = weak or mixed curves; inactive = no such curve, though single readings can be large; an effect the other way counts as inactive or inconclusive.

Tests used:
[1] = qHTS RealTime-Glo MT Cell Viability Assay in HepG2 cells - 40 hour (AID 1224870); conditions: RealTime-Glo luminescence; series mostly up to 76.8 µM; note: nearly all actives have a fitted effect of over 50% in size
Method in brief: (§1)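 HepG2 cells (600/well) mixed with RealTime-Glo MT reagent, settled 5 h at 37 C/5% CO2 before compound addition. Nonlytic NanoLuc luminescence from viable-cell prosubstrate reduction read repeatedly during 40 h treatment at 37 C.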

[2] = A CellTox Green Cytotoxicity Assay to monitor cytotoxicity in HEK293 cells - 40 hour (AID 1224871); conditions: CellTox Green fluorescence; series mostly up to 35.3 µM; note: nearly all actives have a fitted effect of over 45% in size
Method in brief: (§2)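 Homogeneous no-lysis format: HEK293 cell suspension mixed with CellTox Green reagent, seeded, incubated 5 h at 37 C/5% CO2, then dosed by pintool with compound in DMSO.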

[3] = qHTS RealTime-Glo MT Cell Viability Assay in HEK293 cells - 16 hour (AID 1224872); conditions: RealTime-Glo luminescence; series mostly up to 76.8 µM; note: top concentration of the series differs between compounds; nearly all actives have a fitted effect of over 50% in size
Method in brief: (§3)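 Tox21 10K qHTS, HEK293, 600 cells/well, RealTime-Glo reagent co-dispensed with cells; 5 h preincubation, compound by pintool, 37 C, luminescence at 0–40 h.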

[4] = qHTS RealTime-Glo MT Cell Viability Assay in HepG2 cells - 8 hour (AID 1224873); conditions: RealTime-Glo luminescence; series mostly up to 76.8 µM; note: nearly all actives have a fitted effect of over 55% in size
Method in brief: as §1

[5] = qHTS RealTime-Glo MT Cell Viability Assay in HEK293 cells - 40 hour (AID 1224874); conditions: RealTime-Glo luminescence; max response: active compounds read low; note: nearly all actives have a fitted effect of over 50% in size
Method in brief: (§4)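 Measured as luminescence from the same continuously cultured HEK293 wells at successive time points (0, 8, 16, 24, 32, 40 h) after compound addition. Reagent present from seeding; dosing at 5 h; incubation 37 C.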

[6] = A CellTox Green Cytotoxicity Assay to monitor cytotoxicity in HEK293 cells - 24 hour (AID 1224875); conditions: CellTox Green fluorescence; series mostly up to 76.8 µM; note: nearly all actives have a fitted effect of over 45% in size
Method in brief: as §2

[7] = A CellTox Green Cytotoxicity Assay to monitor cytotoxicity in HepG2 cells - 16 hour (AID 1224876); conditions: CellTox Green fluorescence; series mostly up to 76.8 µM; note: nearly all actives have a fitted effect of over 45% in size
Method in brief: (§5)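 Fluorescent DNA-binding dye, 600 HepG2 cells/well, 5 h preincubation then compound in DMSO; same plates read at 0–40 h, 37 C.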

[8] = qHTS RealTime-Glo MT Cell Viability Assay in HepG2 cells - 32 hour (AID 1224877); conditions: RealTime-Glo luminescence; series mostly up to 76.8 µM; note: nearly all actives have a fitted effect of over 55% in size
Method in brief: (§6)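 Cells + NanoLuc/prosubstrate dispensed (600 cells/well) → 5 h at 37 C/5% CO2 → compounds in DMSO transferred → 40 h incubation at 37 C, luminescence read at 0, 8, 16, 24, 32, 40 h.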

[9] = A CellTox Green Cytotoxicity Assay to monitor cytotoxicity in HepG2 cells - 24 hour (AID 1224878); conditions: CellTox Green fluorescence; series mostly up to 76.8 µM; note: nearly all actives have a fitted effect of over 45% in size
Method in brief: as §5

[10] = A CellTox Green Cytotoxicity Assay to monitor cytotoxicity in HepG2 cells - 40 hour (AID 1224879); conditions: CellTox Green fluorescence; series mostly up to 76.8 µM; note: nearly all actives have a fitted effect of over 40% in size
Method in brief: as §5

[11] = qHTS RealTime-Glo MT Cell Viability Assay in HEK293 cells - 0 hour (AID 1224880); conditions: RealTime-Glo luminescence; series mostly up to 76.8 µM; note: nearly all actives have a fitted effect of over 45% in size; note: potency is the fitted concentration of half-maximal effect; for activity change, negative = cytotoxicity: top concentration of the series differs between compounds
Method in brief: as §4

[12] = A CellTox Green Cytotoxicity Assay to monitor cytotoxicity in HEK293 cells - 32 hour (AID 1224881); conditions: CellTox Green fluorescence; series mostly up to 35.3 µM; note: nearly all actives have a fitted effect of over 40% in size
Method in brief: as §2

[13] = A CellTox Green Cytotoxicity Assay to monitor cytotoxicity in HepG2 cells - 0 hour (AID 1224882); conditions: CellTox Green fluorescence; series mostly up to 76.8 µM; note: nearly all actives have a fitted effect of over 35% in size
Method in brief: as §5

[14] = A CellTox Green Cytotoxicity Assay to monitor cytotoxicity in HepG2 cells - 32 hour (AID 1224883); conditions: CellTox Green fluorescence; series mostly up to 76.8 µM; note: nearly all actives have a fitted effect of over 50% in size
Method in brief: as §5

[15] = A CellTox Green Cytotoxicity Assay to monitor cytotoxicity in HEK293 cells - 8 hour (AID 1224884); conditions: CellTox Green fluorescence; series mostly up to 76.8 µM; note: nearly all actives have a fitted effect of over 35% in size
Method in brief: as §2

[16] = qHTS RealTime-Glo MT Cell Viability Assay in HepG2 cells - 16 hour (AID 1224885); conditions: RealTime-Glo luminescence; series mostly up to 76.8 µM; note: nearly all actives have a fitted effect of over 50% in size
Method in brief: as §6

[17] = qHTS RealTime-Glo MT Cell Viability Assay in HEK293 cells - 24 hour (AID 1224886); conditions: RealTime-Glo luminescence; series mostly up to 76.8 µM
Method in brief: as §3

[18] = qHTS RealTime-Glo MT Cell Viability Assay in HEK293 cells - 8 hour (AID 1224887); conditions: RealTime-Glo luminescence; series mostly up to 76.8 µM
Method in brief: as §4

[19] = qHTS RealTime-Glo MT Cell Viability Assay in HepG2 cells - 0 hour (AID 1224889); conditions: RealTime-Glo luminescence; series mostly up to 76.8 µM; note: nearly all actives have a fitted effect of over 50% in size; note: potency is the fitted concentration of half-maximal effect
Method in brief: as §6

[20] = A CellTox Green Cytotoxicity Assay to monitor cytotoxicity in HEK293 cells - 16 hour (AID 1224888); conditions: CellTox Green fluorescence; series mostly up to 76.8 µM; note: nearly all actives have a fitted effect of over 35% in size
Method in brief: as §2
% is set by controls: 0 for no effect and ±100 for the full control effect.

O=C(O)CNC(=O)c1ccc([N+](=O)[O-])cc1
inactive: Potency [1] | Potency [2] | Potency [3] | Potency [4] | max response [5] -0.136% | Potency [6] | Potency [7] | Potency [8] | Potency [9] | Potency [10] | Potency [11] | Potency [12] | Potency [13] | Potency [14] | Potency [15] | Potency [16] | Potency [17] | Potency [18] | Potency [19]

CCN1CCC[C@H]1CNC(=O)c1c(O)c(Cl)cc(Cl)c1OC
inactive: Potency [1] | Potency [2] | Potency [3] | Potency [4] | max response [5] -0.593% | Potency [6] | Potency [7] | Potency [8] | Potency [9] | Potency [10] | Potency [11] | Potency [12] | Potency [13] | Potency [14] | Potency [15] | Potency [16] | Potency [17] | Potency [18] | Potency [20] | Potency [19]

CCCCCSCCCCC
inactive: Potency [1] | Potency [2] | Potency [3] | Potency [4] | max response [5] -8.65% | Potency [6] | Potency [7] | Potency [8] | Potency [9] | Potency [10] | Potency [11] | Potency [12] | Potency [13] | Potency [14] | Potency [15] | Potency [16] | Potency [17] | Potency [18] | Potency [19]

CCOC(=O)CCC(C)=O
inactive: Potency [1] | Potency [2] | Potency [3] | Potency [4] | max response [5] -9.25% | Potency [6] | Potency [7] | Potency [8] | Potency [9] | Potency [10] | Potency [11] | Potency [12] | Potency [13] | Potency [14] | Potency [15] | Potency [16] | Potency [17] | Potency [18] | Potency [20] | Potency [19]

CCCC(=O)O[C@]1(C(=O)CO)CC[C@H]2[C@@H]3CCC4=CC(=O)CC[C@]4(C)[C@H]3[C@@H](O)C[C@@]21C
active: Potency [11] 10.7 µM | Potency [19] 2.13 µM
inactive: Potency [1] | Potency [2] | Potency [3] | Potency [4] | max response [5] 0.181% | Potency [6] | Potency [7] | Potency [8] | Potency [9] | Potency [10] | Potency [12] | Potency [13] | Potency [14] | Potency [15] | Potency [16] | Potency [17] | Potency [18]

COC(=O)CCSCCC(=O)OC
inactive: Potency [1] | Potency [2] | Potency [3] | Potency [4] | max response [5] 0.851% | Potency [6] | Potency [7] | Potency [8] | Potency [9] | Potency [10] | Potency [11] | Potency [12] | Potency [13] | Potency [14] | Potency [15] | Potency [16] | Potency [17] | Potency [18] | Potency [20] | Potency [19]

CCSC(=O)N(CC(C)C)CC(C)C
inactive: Potency [1] | Potency [2] | Potency [3] | Potency [4] | max response [5] 5.8% | Potency [6] | Potency [7] | Potency [8] | Potency [9] | Potency [10] | Potency [11] | Potency [12] | Potency [13] | Potency [14] | Potency [15] | Potency [16] | Potency [17] | Potency [18] | Potency [20] | Potency [19]

CC(=O)OCC(=O)[C@@]1(O)CC[C@H]2[C@@H]3CCC4=CC(=O)CC[C@]4(C)[C@H]3C(=O)C[C@@]21C
inactive: Potency [1] | Potency [2] | Potency [3] | Potency [4] | max response [5] -9.91% | Potency [6] | Potency [7] | Potency [8] | Potency [9] | Potency [10] | Potency [12] | Potency [13] | Potency [14] | Potency [15] | Potency [16] | Potency [17] | Potency [18] | Potency [20]
active: Potency [11] 6.01 µM | Potency [19] 1.07 µM

CCC(C)S (stereo unspecified)
inactive: activity change, negative = cytotoxic [1] 2.53% [at 2.72 µM] | cytotoxicity increase [2] -0.869% [at 2.72 µM] | activity change, negative = cytotoxicity [3] 0.797% [at 2.72 µM] | viability change, negative = cytotoxic [4] 0.999% [at 2.72 µM] | max response [5] 2.1% | activity change [6] 2.02% [at 2.72 µM, active compounds read high] | cytotoxicity increase [7] 0.507% [at 2.72 µM] | activity change, negative = cytotoxic [8] -0.778% [at 2.72 µM] | cytotoxicity [9] 1.18% [at 2.72 µM] | cytotoxicity increase [10] -0.0934% [at 2.72 µM] | activity change, negative = cytotoxicity [11] 2.99% [at 2.72 µM] | cytotoxicity increase [12] 1.61% [at 2.72 µM] | cytotoxicity [13] -2.37% [at 2.72 µM] | cytotoxicity increase [14] 1.17% [at 2.72 µM] | cytotoxicity increase [15] 0.141% [at 2.72 µM] | activity change, negative = cytotoxic [16] -0.5% [at 2.72 µM] | activity change, negative = cytotoxicity [17] 1.35% [at 2.72 µM] | activity change, negative = cytotoxicity [18] 2.1% [at 2.72 µM] | activity change, negative = cytotoxicity [19] 5.41% [at 2.72 µM]

Nc1c[n+](N2CCOCC2)no1
inactive: Potency [1] | Potency [2] | Potency [3] | Potency [4] | max response [5] 0.673% | Potency [6] | Potency [7] | Potency [8] | Potency [9] | Potency [10] | Potency [11] | Potency [12] | Potency [13] | Potency [14] | Potency [15] | Potency [16] | Potency [17] | Potency [18] | Potency [20] | Potency [19]

CCO/C([O-])=N/c1c[n+](N2CCOCC2)no1
inactive: Potency [1] | Potency [2] | Potency [3] | Potency [4] | max response [5] 5.08% | Potency [6] | Potency [7] | Potency [8] | Potency [9] | Potency [10] | Potency [11] | Potency [12] | Potency [13] | Potency [14] | Potency [15] | Potency [16] | Potency [17] | Potency [18] | Potency [20] | Potency [19]

C=CCCCCCCCCC=O
inactive: Potency [1] | Potency [2] | Potency [3] | Potency [4] | max response [5] -1.95% | Potency [6] | Potency [7] | Potency [8] | Potency [9] | Potency [10] | Potency [11] | Potency [12] | Potency [13] | Potency [14] | Potency [15] | Potency [16] | Potency [17] | Potency [18] | Potency [20] | Potency [19]

CCOc1ccc(C(=O)OCCN(CC)CC)cc1
inactive: Potency [1] | Potency [2] | Potency [3] | Potency [4] | max response [5] 4.37% | Potency [6] | Potency [7] | Potency [8] | Potency [9] | Potency [10] | Potency [11] | Potency [12] | Potency [13] | Potency [14] | Potency [15] | Potency [16] | Potency [17] | Potency [18] | Potency [20] | Potency [19]
